Screening results from PubChem.
Hits are enriched below; roughly 4.5% of the tested compounds scored in any of these assays.
GBA mod: alters purified human glucocerebrosidase activity; P04062; purified enzyme, resorufin glucoside fluorescence (screen aimed at inhibitors), 20 min; Potency, µM; 48,000 tested, 1.1% active; in the data active = potency below about 15 µM; inconclusive = mostly about 16 µM to 33 µM;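 note: the screen sought inhibitors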
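Wild-type enzyme at 0.2 nM final in 50mM citric acid/KH2PO4, 10mM sodium taurocholate, 0.01% tween-20, pH 5.9, with resorufin beta-D-glucopyranoside at 30 uM final. Compounds titrated, 20 min at RT, red fluorescence read; AC50 from titration.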
Caspase-7 inhib: allosteric or competitive inhibitors of human caspase-7; AID 889; recombinant caspase-7, Ac-DEVD-AFC fluorescence rate; 75,000 tested, 0.02% active; P55210; Potency, µM (top dose mostly 57.5 µM), without a hit: top-dose activity change, negative = inhibition, hits mostly inhibitors; active = well fitted inhibition curve with a large enough effect in the main read-out, with a control signal flat, not every such curve was filed as active; inconclusive = small, poorly fitted or top-dose-only effect, or a change in a side signal; note: % of control where 0% means no effect
HEK293 cAMP ctrl: raises cAMP in parental HEK293 cells, TSHR agonist counter-screen. AID 938. Potency, µM (doses to about 57.1 µM), inactives show top-dose activation, actives largely listed as activators. 73,000 tested, 2.5% active. parental HEK293 CNG cAMP sensor, membrane potential fluorescence; note: % of control where 0% means no effect; nearly all actives have a fitted effect of over 55% in size
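Parental HEK 293 cells stably expressing a modified CNG channel (no TSHR) report cAMP rise as membrane depolarization. Membrane potential dye with 100 uM RO 20-1724 was loaded for 60 min at room temperature, then compound added for 30 min; fluorescence read at 590 nm.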
ERK AVP block: blocks ERK signaling stimulated by vasopressin. 72,000 tested, 0.99% active. HEK293-V1b, vasopressin-stimulated pERK AlphaScreen. Potency, µM (doses to about 57.5 µM), without a hit: top-dose activity, negative = inhibition, actives largely listed as inhibitors. AID 995; note: % is set by controls: 0 for no effect and ±100 for the full control effect; nearly all actives have a fitted effect of over 55% in size
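Overnight-seeded V1b-HEK293 cells in 1% FBS got compound, then vasopressin (25 nM final, 5 min, 37C), then lysis buffer. AlphaScreen detection of phospho-ERK; activity normalized to basal and full-stimulation controls.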
TSHR ag: agonists of human thyroid stimulating hormone receptor | AID 926 | HEK293-CNG-TSHR cells (CNG channel as cAMP sensor), membrane potential dye, cAMP | Potency, µM (doses to about 57.1 µM), inactives show at the highest dose activation, most hits filed as activators | P16473 | 73,000 tested, 0.48% active; active = well fitted activation curve with a large enough effect in the main read-out, with a control signal flat, not every such curve was filed as active; inconclusive = small, poorly fitted or top-dose-only effect, or a change in a side signal; inactive = no such curve, though single readings can be large or run the other way; % of control where 0% means no effect;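 note: the control signal comes from parental cells without the receptor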
Target sequence (P16473 whole entry, looked up): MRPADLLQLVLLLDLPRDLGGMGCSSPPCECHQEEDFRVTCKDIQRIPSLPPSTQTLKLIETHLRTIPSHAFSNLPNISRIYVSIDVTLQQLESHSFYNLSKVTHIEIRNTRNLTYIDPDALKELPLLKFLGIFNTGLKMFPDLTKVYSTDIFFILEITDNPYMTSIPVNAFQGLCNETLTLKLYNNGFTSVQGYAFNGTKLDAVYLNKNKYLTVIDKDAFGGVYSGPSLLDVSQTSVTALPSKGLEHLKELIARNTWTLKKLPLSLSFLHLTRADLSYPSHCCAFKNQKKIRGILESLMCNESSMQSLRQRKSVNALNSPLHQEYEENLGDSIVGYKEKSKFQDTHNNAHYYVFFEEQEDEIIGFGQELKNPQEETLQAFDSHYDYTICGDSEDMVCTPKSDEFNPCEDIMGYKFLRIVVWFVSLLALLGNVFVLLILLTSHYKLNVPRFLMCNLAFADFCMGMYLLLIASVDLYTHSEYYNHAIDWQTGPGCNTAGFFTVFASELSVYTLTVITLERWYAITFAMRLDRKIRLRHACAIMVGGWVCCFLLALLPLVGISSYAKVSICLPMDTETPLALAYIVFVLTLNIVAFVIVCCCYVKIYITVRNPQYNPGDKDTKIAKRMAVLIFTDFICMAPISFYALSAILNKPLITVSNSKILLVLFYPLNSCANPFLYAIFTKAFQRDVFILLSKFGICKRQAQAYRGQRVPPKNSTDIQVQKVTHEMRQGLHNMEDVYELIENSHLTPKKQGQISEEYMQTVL
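HEK 293 cells stably expressing TSHR and a modified CNG channel, with CNG-only parental cells as counterscreen, were preloaded 60 min at room temperature with membrane potential dye containing 100 uM RO 20-1724. Compound exposure was 30 min, and depolarization was read as fluorescence at 590 nm.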
Caspase-1 inhib: caspase-1 (human) inhibition, allosteric or competitive; 75,000 tested, 0.03% active; Potency, µM (titrated, usually from 57.5 µM), without a hit: top-dose activity change, negative = inhibition, usual class: inhibitors; AID 900; Caspase-1 enzyme, Ac-WEHD-AFC fluorogenic rate;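 note: plate controls were vehicle for no effect and no substrate for full effect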
Active calls of the source: *; i = inactive; ? = inconclusive; . = no result given; [ ] = dose if it differs, or a comment. Unless noted, calls come from the whole dose curve; as a rule, active = well fitted curve in the direction sought with a large enough effect; inconclusive = small, poorly fitted or top-dose-only effect, or another doubt; inactive = no such curve, though single readings can be large; an effect the other way counts as inactive or inconclusive. Potency is the fitted concentration of half-maximal effect.

SMILES	GBA mod	Caspase-7 inhib	HEK293 cAMP ctrl	ERK AVP block	TSHR ag	Caspase-1 inhib
CC1CCc2c(sc3ncn4c(SCC(=O)NCc5ccco5)nnc4c23)C1 (stereo not given)	>76.9	-1.4%	25.1µM*	4.3%	?	-1.0%
O=C(c1cn(-c2ccccc2)nc1-c1ccccc1)N1CCOCC1	>76.9	1.0%	-6.3%	-15.1%	7.6%	0.5%
Cc1ccc(-c2noc(CSc3nnnn3C3CCCCC3)n2)cc1	.	-1.8%	46.7%	24.0%	25.1µM*	-2.2%
CC#C[C@]1(O)CC[C@H]2[C@@H]3CCC4=CC(=O)CCC4=C3[C@H](c3ccc(N(C)C)cc3)C[C@@]21C	.	-2.9%	-23.8%	12.6µM*	-0.4%	-4.1%
CCOC(=O)c1cc2sccc2n1CC(=O)N1CCc2ccccc21	>76.9	-0.5%	15.8µM*	-0.1%	?	-2.3%
O=C(O)c1cccc(OCCO)c1	.	-0.1%[11.5 µM]	7.5%[11.4 µM]	11.9%[11.5 µM]	4.8%[11.4 µM]	-0.8%[11.5 µM]
CCOC(=O)c1c(NC(=O)CN2CCCCC2)sc2c1CCN(C(=O)OCC)C2	.	-5.6%	7.94µM*	.	?	-1.5%
Cc1ccc(S(=O)(=O)N2CCC(C(=O)N3Cc4ccccc4C3)CC2)cc1	>76.9	-2.0%	7.3%	3.0%	18.0%	2.1%
O=C(c1cn(-c2ccccc2)nc1-c1ccc(Cl)s1)N1CCOCC1	>76.9	0.2%	-4.4%	-19.7%	25.1µM*	-4.3%
O=C(CN1CCN(c2nc(-c3ccc(Cl)cc3)cs2)CC1)NCc1ccco1	>76.9	-10.2%	1.1%	31.6µM*	-1.4%	?
CCOC(=O)N/N=C1/C[C@@H](O)[C@@H](O)[C@@H]2[C@@H]3C(=O)N([C@@H](C)c4ccccc4)C(=O)[C@H]3CC[C@@H]12	.	0.5%[11.5 µM]	-1.3%[11.4 µM]	2.1%[11.5 µM]	3.4%[11.4 µM]	-0.8%[11.5 µM]
Cc1ccc(CN(C)C(=O)c2ccccc2Oc2ccccc2)o1	>76.9	0.2%	31.6µM*	-0.2%	?	1.9%
Cc1nc2cnc(Oc3ccccc3)nc2n(Cc2cccs2)c1=O	.	-5.4%	15.8µM*	-14.2%	?	-2.5%
CC1CCCCN1c1nc(-c2ccncc2)nc2ccccc12 (stereo not given)	i	-1.6%	25.1µM*	31.6µM*	?	-0.8%
O=C(CCN1CCCCC1)N1CCc2c([nH]c3ccccc23)[C@H]1c1cccnc1	.	-0.7%[11.5 µM]	4.1%[11.4 µM]	0.1%[11.5 µM]	1.6%[11.4 µM]	-0.5%[11.5 µM]
CC(=O)OC1CC2C(C)(C)C(O)CC[C@@]2(C)C2CC[C@@]3(C)C(c4ccoc4)OC(=O)C4O[C@@]43[C@]12C (stereo not given in full)	.	-13.4%	.	16.7%	.	-4.0%
CC(C)Cn1c(=O)c(C(=O)NCc2ccccn2)c(O)c2ccccc21	>76.9	1.6%	25.1µM*	-5.5%	?	-1.4%
CC(=O)OC[C@@H]1O[C@@H](O/N=C2/C[C@@H](O)[C@@H](O)[C@@H]3[C@@H]4C(=O)N([C@@H](C)c5ccccc5)C(=O)[C@H]4CC[C@@H]23)[C@H](OC(C)=O)[C@H](OC(C)=O)[C@@H]1OC(C)=O	.	0.8%[11.5 µM]	-4.0%[11.4 µM]	-1.4%[11.5 µM]	21.9%[11.4 µM]	1.2%[11.5 µM]
Cc1nc2cnc(N3CCOCC3)nc2n(CCc2ccccc2)c1=O	.	-17.9%	3.16µM*	?	?	-10.7%
O=C(N/N=C\c1ccc2c(c1)CCC2)c1ccccc1O	.	-0.8%[11.5 µM]	2.4%[11.4 µM]	?	10.5%[11.4 µM]	0.3%[11.5 µM]
CCCCn1c(NC(=O)c2ccccc2)nc2ccccc21	.	-1.3%	31.6µM*	-9.1%	?	-2.5%
COC(=O)c1ccc(C2C(C#N)=C(C)NC3=C2C(=O)CC(C)(C)C3)cc1 (stereo not given)	12.2*	?	12.6%	-9.3%	16.3%	.
CCN1CCCC1CNC(=O)c1ccc(-n2c(=O)c(=O)[nH]c3ccccc32)cc1 (stereo not given)	.	-1.3%	?	.	?	-1.7%
CCOc1ccc2nc(-c3ccccc3)[nH]c2c1	i	-1.7%	15.8µM*	-7.1%	?	0.1%
CCCn1c(=O)c2ccccc2n2c(SCCOc3ccc(Cl)cc3)nnc12	>76.9	-1.0%	25.1µM*	-0.1%	?	1.9%
SMILES	GBA mod	Caspase-7 inhib	HEK293 cAMP ctrl	ERK AVP block	TSHR ag	Caspase-1 inhib
Nc1nc2ccc([N+](=O)[O-])cc2s1	.	-3.2%	-10.0%	-3.4%	?	-0.7%
Fc1ccc(Cn2nnnc2CN2CCN(C3CCCCC3)CC2)cc1	>76.9	7.6%	10µM*	4.5%	?	-0.4%
CSc1nnc2c3ccccc3n(CCc3ccccc3)c2n1	.	-3.6%	3.98µM*	-1.9%	?	-6.2%
COc1cc(-c2nnc3sc(C4CCCCC4)nn23)cc(OC)c1OC	7*	-1.8%	?	-16.9%	?	0.1%
COCCNc1cc(-c2ccccc2C(F)(F)F)ncn1	.	2.6%	0.316µM*	1.3%	?	-2.2%
N#Cc1c(-c2ccccc2)cc(-c2ccco2)c(C#N)c1N	.	?	-4.4%	?	-10.0%	.
O=C(CSc1nnc(CNc2ccccc2)o1)N1CCc2ccccc21	>76.9	4.0%	?	-13.9%	?	2.5%
COc1cc2ncnc(Nc3cccc(Cl)c3)c2cc1OC	.	-1.3%	11.4%	20µM*	-0.2%	4.0%
COc1ccc(C2C(C(=O)N3CCN(C)CC3)c3ccccc3C(=O)N2C2CCCCC2)cc1 (stereo not given)	.	0.6%	0.4%	12.7%	5.4%	2.7%
Cc1ccc(N2CCN(CCC(=O)O)CC2)cc1	.	-0.1%[11.5 µM]	1.4%[11.4 µM]	-11.4%[11.5 µM]	3.9%[11.4 µM]	3.9%[11.5 µM]
Cc1ccc(Nc2nc(N3CCOCC3)c3ccccc3n2)cc1	.	-4.0%	14.9%	?	16.3%	-2.8%
CCCNC(=O)OC[C@@H]1O[C@H](CCO/N=C\c2ccc(C(=O)N3[C@H](c4ccc(C)cc4)[C@@H](C)CC[C@H]3C(=O)OC)cc2)C=C[C@@H]1Oc1ccc(OC)cc1	.	4.6%[11.5 µM]	12.4%[11.4 µM]	10.2%[11.5 µM]	-2.1%[11.4 µM]	-0.3%[11.5 µM]
CC(=O)N1CCN(c2ccccc2NC(=O)c2cc(Br)ccc2Cl)CC1	>76.9	-0.7%	31.6µM*	-19.4%	?	-1.6%
COc1ccc2c(c1)c(=O)oc1cc(OCC(=O)N3CCCC(C)C3)ccc12 (stereo not given)	>76.9	-11.4%	31.6µM*	31.6µM*	?	-5.2%
COC(=O)NC(c1ccccc1)C(C#N)C(=O)OC (stereo not given)	.	0.3%[11.5 µM]	-4.9%[11.4 µM]	8.8%[11.5 µM]	-8.8%[11.4 µM]	-1.6%[11.5 µM]
COc1ccc(CNc2cc(-c3ccccc3CN(C)C)ncn2)c(OC)c1	.	-1.4%	29.9%	-2.1%	21.7%	-0.6%
CO[C@@H]1C[C@H](O[C@H]2[C@@H](C)[C@H](O[C@@H]3O[C@@H](C)C[C@@H](N(C)C)[C@@H]3OC(C)=O)[C@H](C)C[C@]3(CO3)C(=O)[C@H](C)[C@H](OC(C)=O)[C@H](C)[C@H](C)OC(=O)[C@@H]2C)O[C@H](C)[C@@H]1OC(C)=O	.	0.9%[25.7 µM]	-0.1%[25.6 µM]	12.5%[25.7 µM]	-13.2%[25.6 µM]	-2.1%[25.7 µM]
O=C(OCc1nnc(-c2ccccc2)o1)c1ccc2c(c1)OCCO2	>76.9	-2.8%	12.6µM*	-8.0%	?	-2.6%
O=C1O/C(=C\Br)CC[C@@H]1c1cccc2ccccc12	.	0.4%	2.8%	?	11.2%	3.3%
COc1ccc2nc(-c3ccccc3)[nH]c2c1	.	-0.2%	?	-12.3%	?	1.7%
COCC(=O)N1CCC[C@@]2(CCN(C(=O)Nc3ccccc3)C2)C1	.	0.2%	-6.1%	0.8%	-5.5%	-3.2%
CCOC(=O)C1CCCN(CC(=O)NC2=Nc3ccccc3N=C(C)C2c2ccccc2)C1 (stereo not given)	.	-1.7%	29.7%	-9.5%	25.1µM*	-3.5%
CCCCCCn1c(SCC(C)C)nc2c1c(=O)[nH]c(=O)n2C	>76.9	-1.2%	25.1µM*	12.0%	?	2.6%
CCOC(=O)CSc1nnc2n1C(C)(C)Cc1ccccc1-2	>76.9	-0.6%	19.8%	-17.5%	-3.2%	1.2%
COc1cc([C@@H](O)CO)ccc1OS(=O)(=O)O	.	0.9%	4.9%	-14.7%	5.8%	5.2%
